# From PubChem BioAssay
# Shown are actives, neighbours in structure and some others; about 21% of the full set was active somewhere.
# Shiga toxin inh – inhibitors of Shiga toxin in Vero cells; Vero cells, Shiga toxin protein synthesis inhibition reporter; inhibition, % at 38.7 µM; 9.2% of 290,000 active; in the data active = inhibition mostly above about 28%, no sharp cut-off; inactive = mostly below about 43%; also: 0% is about no effect
# Pf growth 96h – P. falciparum growth inhibition at 96 hours | P. falciparum luciferase reporter growth, 96 h | Potency, µM (doses to about 28.7 µM), without a hit: at the highest dose activity change, negative = inhibition, hits mostly inhibitors | 6.9% of 320,000 active; also: potency is read from the fitted curve at half-maximal effect; % is scaled to controls: 0 for no effect and ±100 for the full control effect
#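 Infected RBCs, 2% Hct / 0.05% parasitemia final; luciferase-reporter P. falciparum; cpd 96 h, 37 C, 5% CO2; luciferase detection reagent; luminescence.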
# CHX counter – counter-screen for Shiga toxin inhibitors: cycloheximide protein synthesis inhibition; cell reporter, cycloheximide protein synthesis inhibition counterscreen; max response, %; 12% of 300,000 active; AID 2314; in the data active = max response mostly above about 13%, no sharp cut-off; inactive = mostly below about 14%; also: read at 38.3 µM for the half of the compounds with a filed dose; 0% is about no effect
# Pf growth 48h – inhibits P. falciparum growth in the first generation, 48 h; 5.9% of 310,000 active; P. falciparum luciferase growth in erythrocytes, 48 h; Potency, µM (top dose mostly 28.7 µM), for inactives: at the top dose activity change, negative = inhibition, usual class: inhibitors; also: potency is read from the fitted curve at half-maximal effect; % is scaled to controls: 0 for no effect and ±100 for the full control effect
#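 In quantitative HTS format, infected erythrocytes bearing luciferase-reporter parasites were treated for a single generation at 37 C. Luminescence after adding detection reagent served as the growth measure.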
# The depositor's hits bear a star; ? = inconclusive; . = no result shown; [ ] = remark or other dose. Unless noted, calls follow the shape of the dose curve; as a rule, active = well fitted inhibition curve with a large enough effect; inconclusive = small, poorly fitted or top-dose-only effect, or another doubt; inactive = no such curve, though single readings can be large or run the other way.
SMILES,Shiga toxin inh,Pf growth 96h,CHX counter,Pf growth 48h
CC(=O)NC(Cc1ccccc1C)C(=O)NC1CCN(C(=O)c2ccc(C)cc2)CC1 (stereo not drawn),-2,?,-2,15%
Cc1nnc(SCc2ccc(C(=O)Nc3cc(Cl)ccc3C)cc2)s1,36,?,13,38%
CC(C)(C)C(=O)Nc1nc2cc3c(cc2s1)OCO3,71*,170%,37*,135%
Cc1ccc(C)c(NC(=O)CCN2CCCC(C)C2)c1 (stereo not drawn),-12,-15%,-4,50%
Cc1c(CC(=O)NCCCC(=O)O)c(=O)oc2cc3c(cc12)CCC(C)(C)O3,-2,?,-2,2.6µM*
CCN(CC(=O)Nc1ccc2c(c1)OCCO2)C(=O)c1ccc(C(F)(F)F)cc1,.,97%,.,86%
O=C(/C=C/Nc1ccc(F)cc1)c1ccco1,67*,.,35*,279%
O=C(CCc1ccccc1)NC(=S)Nc1cccc(Br)c1,25,18%,0,8%
O=C(CC12CC3CC(CC(C3)C1)C2)Nc1ccccc1N1CCOCC1,-3,?,-3,?
O=C(Nc1ccc(NC(=O)c2ccco2)cc1)c1cnccn1,58,?,25*,97%
O=[N+]([O-])c1ccccc1OCCN1CCCC1,23,-98%,-2,25%
CCCn1nnc(NC(=O)c2ccccc2Br)n1,49*,.,19,56%
O=C(CSc1nc2sccc2c(=O)[nH]1)N1CCN(c2ccccc2)CC1,-16,?,-2,?
O=C(O)Cn1c2c(c3ccccc31)CSc1ccc(Cl)cc1-2,-16,20%,-4,-14%
CN(C)c1oc(COc2ccccc2F)nc1C#N,59*,49%,29*,34%
O=C1c2ccccc2-c2nnc(-c3ccccc3)cc21,72*,?,19*,2.6µM*
COc1ccc(NC(=S)N(CCc2ccc(OC)c(OC)c2)Cc2ccccn2)cc1,25,12µM*,1,?
Cc1ccc(C)c(S(=O)(=O)NC2CCSC2=O)c1 (stereo not drawn),.,19%,.,-27%
CCOc1ccc(S(=O)(=O)NCCC(=O)NCC2(N3CCCCC3)CCCCC2)cc1,10,?,-1,-5%
O=C(Oc1ccccc1/C=C\C(=O)c1cc2ccccc2o1)c1ccccc1,90*,-3%,35*,20%
O=C1CN(C(=O)COC(=O)c2cccc(OCc3ccccc3)c2)c2ccccc2N1,20,?,8,?
Clc1ccc2nc(CN3CCCc4ccccc43)cn2c1,56*,-9%,23*,?
O=C(CN(Cc1ccccc1)S(=O)(=O)c1ccccc1)N/N=C/c1ccccc1C(=O)O,-14,?,-3,5%
CN=C(Nc1cccc(Cl)c1)SC1CC(=O)N(c2ccc(OC)cc2)C1=O (stereo not drawn),-12,65%,-1,?
Cc1ccc(-c2cc(-c3ccc(C)cc3)[n+](C)o2)cc1,-1,0.37µM*,-3,1.2µM*
SMILES,Shiga toxin inh,Pf growth 96h,CHX counter,Pf growth 48h
Cc1ccc(NS(=O)(=O)c2c(C(=O)N3CCCC3)c(C)n(C)c2C)cc1,-4,-25%,1,29%
O=C(NCc1cccs1)c1cc(C2CC2)on1,64*,92%,22*,54%
COc1ccc(-c2ccc(C3C4C=CCC(C)C4C(=O)N3Cc3ccccc3)c(F)c2)cc1 (stereo not drawn),13,.,20,.
COc1ccc(NC2=Nc3ccccc3CC2)cc1,86,?,23*,189%
c1ccc(-c2nnc(C(c3ccccc3)c3ccccc3)o2)cc1,37,7.4µM*,5,?
CCOc1ccccc1NC(=O)C1CCCN(S(=O)(=O)c2ccc(-n3cnnn3)cc2)C1 (stereo not drawn),-10,?,-1,?
C=CCn1c(SCC(=O)/C(C#N)=C(\C)N)nc2sc(CC)cc2c1=O,18,10µM*,7,?
Cc1ccc(NC(=O)c2ccc(Cl)cc2Cl)cc1O,94*,142%,39*,108%
O=C(CNC(=O)c1ccco1)OCc1c(F)cccc1Cl,8,.,20*,32%
O=C(C1CCCN(CCCc2ccccc2)C1)N1CCCCCC1 (stereo not drawn),14,49%,-2,-10%
COc1ccc(C2NN=C(c3c[nH]c4ccccc34)C2O)cc1 (stereo not drawn),38*,?,36*,?
O=C(c1cccs1)N1CCN(S(=O)(=O)c2cccc(Cl)c2Cl)CC1,.,-10%,.,?
CCOc1ccc(NC(=S)N2CCN(S(=O)(=O)c3ccc(C)cc3)CC2)cc1,-11,?,-3,?
COc1ccc(-c2csc(/C(C#N)=C\c3ccc(OC)c([N+](=O)[O-])c3)n2)cc1,-3,-2%,-4,-8%
COc1ccc(C(=O)N2CCN(C3CCC(c4ccccc4)CC3)CC2)cc1OC (stereo not drawn),-9,9.3µM*,-3,?
CO[C@]12C(COC(N)=O)C3=C(C(=O)C(C)=C(N)C3=O)N1CC1NC12 (stereo partly drawn),.,0.6µM*,.,0.24µM*
CC(C)CC(NC(=O)OC(C)(C)C)c1cn([C@@H](Cc2ccc(O)cc2)C(=O)N2CCN(C(=O)OC(C)(C)C)CC2)nn1 (stereo partly drawn),-9,4.7µM*,-2,?
C[C@H]1[C@H](OC(=O)CCC(=O)NCc2ccc(C(=O)O)cc2)O[C@@H]2O[C@@]3(C)CC[C@H]4[C@H](C)CC[C@@H]1C24OO3,11,0.0033µM*,8,0.019µM*
O=C(O)CC/C(=N\Nc1ccc(S(=O)(=O)N2CCCC2)cc1[N+](=O)[O-])c1cccs1,-20,?,-3,.
c1csc(CSc2nnc3sc4ccccc4n23)c1,106*,5%,32*,196%
C=Cn1cc[n+](CC(=O)c2cc(C(C)(C)C)c(O)c(C(C)(C)C)c2)c1,1,2.1µM*,-1,6.6µM*
OC1CCCN(C(=S)NCc2ccccc2)C1 (stereo not drawn),-15,3.3µM*,7,42%
CCOc1cc(/C=N/N=C(N)N)ccc1OCc1ccc(Cl)cc1,-23,?,-12,1.5µM*
O=c1[nH]c(-c2ccccc2)c(-c2ccccc2)nc1[N+](=O)[O-],13,0%,6,9%
COc1cccc2cc(C(=O)NCCc3ccccc3)oc12,-22,32%,-9,8.3µM*
SMILES,Shiga toxin inh,Pf growth 96h,CHX counter,Pf growth 48h
Cc1ccsc1C(=O)NN=C1CCCCCC1,96*,?,51*,7%
COc1ccc(-c2nn3c(-c4ccccc4)nnc3s2)cc1,28,5%[5.75 µM],10,?
C(=N\Nc1nc2ccccc2[nH]1)/c1ccccc1,76*,-22%,49*,?
CN(Cc1ccc(OCC(O)CN2CCCCC2)cc1)Cc1ccnc2ccccc12 (stereo not drawn),-13,3%,-2,12µM*
COC(=O)c1ccc(CNC(=O)COC(=O)c2ccc(N(C)C)cc2)cc1,-9,-2%,5,-3%
COc1cc(/C=N/NC(=O)CCN2CCN(C(c3ccccc3)c3ccccc3)CC2)ccc1O,4,12µM*,1,?
COc1ccc(-c2cc(C(=O)N3CCCC3)c3ccccc3n2)cc1OC,-6,-20%,19,?
